Rows were chosen to be rich in hits. Some 0.99% of all compounds tested hit in one or more screens of this group.
TRPV1 agonist: human TRPV1 agonism | activation, % at 8.33 µM | TRPV1-expressing cells, Fluo-8 calcium influx, agonist mode | Q8NER1 | 0.19% of 320,000 active; in the data active means activation above about 80%; inconclusive means between about 30% and that limit
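Fluo-8 calcium influx in TRPV1-expressing cells, kinetic read (ex 480/em 520 nm). Compound added and read 3 min for agonist activity, followed by capsaicin at EC20 final and 2 min further read for enhancement.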
TRHR ag: activates the human TRH receptor. activation, % at 2 µM. 0.18% of 360,000 active. TRHR cells, calcium flux fluo-8, FDSS agonist mode. AID 493084; in the data active means activation above about 30%
Target sequence (P34981 whole entry, looked up): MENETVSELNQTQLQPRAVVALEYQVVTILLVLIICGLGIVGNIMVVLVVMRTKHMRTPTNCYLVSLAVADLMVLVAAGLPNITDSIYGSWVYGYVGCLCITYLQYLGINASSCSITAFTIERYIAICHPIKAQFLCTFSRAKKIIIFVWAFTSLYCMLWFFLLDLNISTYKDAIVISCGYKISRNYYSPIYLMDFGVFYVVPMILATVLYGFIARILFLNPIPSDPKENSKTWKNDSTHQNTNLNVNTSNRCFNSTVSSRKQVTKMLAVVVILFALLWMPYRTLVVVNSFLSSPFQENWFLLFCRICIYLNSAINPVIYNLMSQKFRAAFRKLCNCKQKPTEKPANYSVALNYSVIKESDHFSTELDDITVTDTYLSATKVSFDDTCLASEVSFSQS
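Fluo-8-loaded TRHR cells; 10 s baseline, compound added, kinetic Ca2+ fluorescence read 1/s, agonist mode.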
TRPML1 agonist: agonists of human TRPML1 channel; Q9GZU1; TRPML1-expressing cells, Ca2+ dye fluorescence, FDSS; activation, % (concentration not given with the values); 0.12% of 410,000 active; AID 624414; in the data active means activation above about 50%; inconclusive means mostly about 30% to 49%
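Tetracycline-induced TRPML1-DL cells are seeded and incubated overnight before loading with a no-wash Ca2+ dye and quencher. Agonist activity is taken from the 110 s fluorescence read following compound pin-transfer on an FDSS, before EC80 54-4 challenge.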
TRPML1 blocker: human mucolipin-1 channel inhibition. Q9GZU1. TRPML1-inducible cells, Ca2+ dye fluorescence, FDSS; stronger effect = lower value; inhibition of EC80 agonist-evoked calcium signal. activity change, negative = inhibition, % (concentration not given with the values). 0.02% of 390,000 active; in the data active means activity change below about -50%; inconclusive means between about -30% and that limit;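 further: stimulus is agonist 54-4 at its EC80 concentration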
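TRPML1-DL cells, Tet-induced overnight (~16 h, 37 °C) at 1,500 cells/well, were loaded with Ca8 no-wash dye plus quencher for 45-90 min at room temperature. Compounds were pinned during FDSS kinetic reading; agonist 54-4 at EC80 (4 uM final) then added.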
TRHR enhancer: TRH receptor (human) allosteric enhancement; TRHR cells, fluo-8 calcium fluorescence, EC20 TRH enhancement; enhancement, % at 2 µM; 0.66% of 360,000 active; AID 493056; in the data active means enhancement above about 30%
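Enhancer read-out: after compound pinning and an initial kinetic agonist-mode read, an EC20 of TRH (10 nM final) was injected and fluo-8 calcium signal (Ex 480/Em 530) followed at 1 s/cycle for 100 cycles in TRHR-expressing cells.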
TRPV1 PAM: human TRPV1 potentiation. Q8NER1. TRPV1-expressing cells, Fluo-8 calcium influx, capsaicin EC20 potentiation. potentiation, % at 8.33 µM. 0.02% of 320,000 active; in the data active means potentiation above about 80%; inconclusive means between about 30% and that limit
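Cells expressing TRPV1 were dye-loaded with Fluo-8 and read kinetically: 10 s baseline, 3 min after compound (agonist portion), then 2 min after EC20 capsaicin (allosteric enhancer portion). Calcium-bound dye fluorescence at 480/520 nm.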
Of the large screens only hits and unclear results are named; the others gave an inactive call; ! = a repeat was not active.

c1ccc(CNCc2nnc(-c3cc4ccccc4[nH]3)o2)cc1	none (no result: TRPV1 agonist, TRPML1 agonist, TRPML1 blocker, TRPV1 PAM)
CCN(CC)S(=O)(=O)c1ccc(C(=O)NCCSc2c(-c3ccc(F)cc3)[nH]c3ccccc23)cc1	none (no result: TRPV1 agonist, TRPV1 PAM)
O=C(CNC(=O)c1ccc(Cl)cc1Cl)OCC(=O)N1CCCC1	none
Cc1cc(C(C)(C)C)oc1C(=O)N(CC(=O)NC1CCCC1)c1cccc(C(F)(F)F)c1	TRPV1 agonist inconclusive, TRPML1 agonist 52
N#C/C(=C/c1cc[nH]c1)C(N)=S	TRHR enhancer 33
CCc1ccc2oc(-c3cccc(NC(=O)c4ccc(-c5cccc([N+](=O)[O-])c5)o4)c3)nc2c1	none (no result: TRPV1 agonist, TRPV1 PAM)
COc1ccc(NC(C)C(=O)N/N=C/c2ccccc2OCc2cccc(Br)c2)cc1 (configuration not stated)	TRHR enhancer 34
O=C(Cc1cccs1)Nc1cccc(-c2nnc(-c3ccco3)o2)c1	TRPV1 agonist inconclusive, TRPV1 PAM 89
COc1cccc(NC(=O)CC2Nc3cc(C)c(C)cc3NC2=O)c1 (configuration not stated)	none (no result: TRPV1 agonist, TRPV1 PAM)
CCc1ccc(OCc2nnc(SCC(=O)NCC3CCCO3)n2C)cc1 (configuration not stated)	none
Cc1[nH]c(SCC(=O)Nc2cc(C(N)=O)cc(C(N)=O)c2)nc1Cc1ccccc1	none (no result: TRPV1 agonist, TRHR ag, TRHR enhancer, TRPV1 PAM)
CC1CCCC(C)N1C(=O)COC(=O)CNC(=O)c1ccc(Cl)cc1Cl (configuration not stated)	TRHR enhancer 34, TRPV1 PAM inconclusive
CCN(CC)c1ccc2cc(-c3nc(-c4cccs4)no3)c(=O)oc2c1	TRHR ag 124 (no result: TRPV1 agonist, TRPV1 PAM)
CS(=O)(=O)NN1C(=O)c2ccccc2NC1c1ccccc1O (configuration not stated)	none
CCN(CC)c1ccc2cc(-c3nc(-c4ccccc4F)no3)c(=O)oc2c1	TRHR ag 65 (no result: TRPV1 agonist, TRPV1 PAM)
COC(=O)c1cccc(NC(=O)c2ccc3c(c2)C(=O)N(C(C)(C)C)C3=O)c1	TRPV1 agonist 107
COC(=O)NNC(=O)c1ccc(Cl)cc1Cl	none
CN(C)CCCN(C(=O)COc1ccccc1)c1nc2c(F)cccc2s1	TRPV1 agonist inconclusive, TRHR enhancer 32 (no result: TRPML1 agonist, TRPML1 blocker)
CCN(CC)c1ccc2cc(-c3nc(-c4cc(OC)c(OC)c(OC)c4)no3)c(=O)oc2c1	TRHR ag 122, TRPML1 agonist inconclusive (no result: TRPV1 agonist, TRPV1 PAM)
N/C(=N\OC(=O)c1ccncc1)c1cccc([N+](=O)[O-])c1	TRHR enhancer 32
Cc1cc(/C=C2\NC(=S)N(C)C2=O)ccc1N1CCCC1	TRPV1 agonist 89, TRHR ag 142, TRPML1 agonist 94, TRHR enhancer 32
Cc1ccccc1N(CC(=O)NC1CCCC1)C(=O)c1oc(C(C)(C)C)cc1C	TRPML1 agonist 70
Cc1noc(C(=O)Nc2ccc(C#N)cc2)c1Cl	none
Cc1cc(C)cc(N(CCC#N)C(=O)CSC2=Nc3ccccc3C3CC=NN23)c1 (configuration not stated)	TRHR enhancer 34
CC(=O)N1CCN(c2ncnc3sc(-c4ccccc4)cc23)CC1	TRHR enhancer 40
Cc1ccccc1C(=O)N/N=C1\SCC(=O)N1Cc1ccco1	TRHR enhancer 37
O=C(C[n+]1cccc2cccc(O)c21)c1ccc(F)cc1	none (no result: TRPV1 agonist, TRHR ag, TRPML1 blocker, TRHR enhancer, TRPV1 PAM)
CCc1cccc(C)c1NC(=O)Cn1nc(C)c2nn(-c3ccc(Cl)cc3)c(C)c2c1=O	none (no result: TRPV1 agonist, TRPV1 PAM)
CCCS(=O)(=O)c1c(S(=O)(=O)CCC)c2cnccn2c1C(=O)c1ccc(Cl)cc1	TRHR enhancer 33
CCc1ccc(N=C2NC(=O)/C(=C/c3cc(OC)c(OC)c(OC)c3)S2)cc1	none
Cc1cc(NC(=O)CSc2nc(Cc3ccc(O)cc3)c(C)[nH]2)no1	TRPML1 blocker -54
COc1cccc(NC(=O)Nc2cc(-c3cn4cccnc4n3)ccc2OC)c1	TRHR enhancer 34 (no result: TRPV1 agonist, TRPV1 PAM)
CS(=O)(=O)c1ccc(C(=O)Nc2ccc(N3CCCCC3)cc2)c(Cl)c1	TRPV1 agonist 83
COC(=O)c1cccc(NC(=O)c2nn(C)c(=O)c3ccccc23)c1	TRHR enhancer 40
CCOC(=O)c1cc(S(=O)(=O)NCc2ccccc2)[nH]n1	none (no result: TRPV1 agonist, TRPV1 PAM)
CC(=O)NN1C(=O)c2ccccc2NC1c1ccccc1O (configuration not stated)	TRHR enhancer 33
CCN1C(=O)/C(=C/c2ccc(N3CCCC3)cc2)NC1=S	TRPV1 agonist inconclusive, TRHR ag 111, TRPML1 agonist 64
CCOc1ccc2[nH]c(=O)c(CN(Cc3cccs3)Cc3nnnn3C(C)(C)C)cc2c1	none
COc1ccc(CC(=O)Nc2cccc(-c3nnc(-c4ccco4)o3)c2)cc1	none (no result: TRPV1 agonist, TRHR ag, TRHR enhancer, TRPV1 PAM)
Cc1ccc(C(=O)N/C(=C\c2cccs2)C(=O)NC2CCCCC2)cc1	TRPV1 agonist inconclusive, TRHR enhancer 40
CC(=O)c1c(Cl)nc2cccc3c2c1-c1ccccc1C3=O	TRHR enhancer 34
COC(=O)c1ccc(C)c(NC(=O)c2nn(C)c(=O)c3ccccc23)c1	none
Cc1cc(C(C)(C)C)oc1C(=O)N(CC(=O)NC1CCCC1)Cc1ccccc1Cl	TRPV1 agonist inconclusive
COc1ccccc1N1CCN(C(=O)c2ccco2)CC1	TRHR enhancer 31
Cc1ccccc1NC(C)C(=O)N/N=C/c1ccccc1OCc1cccc(Br)c1 (configuration not stated)	none
O=C(CCC(=O)Nc1cccc2ccccc12)N/N=C/c1ccco1	none
CCCOc1ccc(C(=O)Nc2ccc3nn(-c4ccc(OC)c(Cl)c4)nc3c2)cc1	none (no result: TRPV1 agonist, TRPV1 PAM)
CCN(CC)/[N+]([O-])=N/OCOC(=O)C(C)c1ccc(CC(C)C)cc1 (configuration not stated)	none (no result: TRPV1 agonist, TRHR ag, TRHR enhancer, TRPV1 PAM)
C/C(=N\OCC(=O)N/N=C/c1ccccc1)c1cccs1	TRHR enhancer 35
COc1ccc(Cl)cc1NC(=O)CSc1nc(-c2ccco2)cc(C(F)(F)F)n1	none (no result: TRPV1 agonist, TRPV1 PAM)
CCc1ccc(NCc2cc3cc4c(cc3n(CC(=O)Nc3ccccc3C)c2=O)OCCO4)cc1	none (no result: TRPV1 agonist, TRPV1 PAM)
Cc1cc(C)c(Cn2c(C)c(CNCc3ccccc3C)c(C(=O)O)c2C)c(C)c1	none (no result: TRPV1 agonist, TRPV1 PAM)
Clc1ccccc1CN1CCN(CCCc2ccccc2)CC1	none
O=C(C[n+]1ccncc1)c1ccc(Br)cc1	none (no result: TRPV1 agonist, TRHR ag, TRPML1 blocker, TRHR enhancer, TRPV1 PAM)
CCOc1ccccc1CNC(=O)C1CCCN(c2ncnc3c2nc2n3CCCCC2)C1 (configuration not stated)	none
Cc1cccc(NC(=O)CCC(=O)N/N=C/c2ccco2)c1C	TRHR enhancer 34
CC(C)CC(=O)Nc1ccc(Cl)c(-c2nc3ccccc3[nH]2)c1	none (no result: TRPV1 agonist, TRPV1 PAM)

Screens from PubChem BioAssay.
